{"source": "PubChem BioAssay", "note": "A number with no mark means an inactive call.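 How the source made its calls: active means mean inhibition over 43.08%, the solvent-only control mean plus 3 SD; inactive means the rest.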"}
{"biological_target": "Nuclear receptor coactivator 3 (Homo sapiens) (UniProt Q9Y6Q9)", "sequence (Q9Y6Q9 whole entry, looked up, the tested form may be a part)": "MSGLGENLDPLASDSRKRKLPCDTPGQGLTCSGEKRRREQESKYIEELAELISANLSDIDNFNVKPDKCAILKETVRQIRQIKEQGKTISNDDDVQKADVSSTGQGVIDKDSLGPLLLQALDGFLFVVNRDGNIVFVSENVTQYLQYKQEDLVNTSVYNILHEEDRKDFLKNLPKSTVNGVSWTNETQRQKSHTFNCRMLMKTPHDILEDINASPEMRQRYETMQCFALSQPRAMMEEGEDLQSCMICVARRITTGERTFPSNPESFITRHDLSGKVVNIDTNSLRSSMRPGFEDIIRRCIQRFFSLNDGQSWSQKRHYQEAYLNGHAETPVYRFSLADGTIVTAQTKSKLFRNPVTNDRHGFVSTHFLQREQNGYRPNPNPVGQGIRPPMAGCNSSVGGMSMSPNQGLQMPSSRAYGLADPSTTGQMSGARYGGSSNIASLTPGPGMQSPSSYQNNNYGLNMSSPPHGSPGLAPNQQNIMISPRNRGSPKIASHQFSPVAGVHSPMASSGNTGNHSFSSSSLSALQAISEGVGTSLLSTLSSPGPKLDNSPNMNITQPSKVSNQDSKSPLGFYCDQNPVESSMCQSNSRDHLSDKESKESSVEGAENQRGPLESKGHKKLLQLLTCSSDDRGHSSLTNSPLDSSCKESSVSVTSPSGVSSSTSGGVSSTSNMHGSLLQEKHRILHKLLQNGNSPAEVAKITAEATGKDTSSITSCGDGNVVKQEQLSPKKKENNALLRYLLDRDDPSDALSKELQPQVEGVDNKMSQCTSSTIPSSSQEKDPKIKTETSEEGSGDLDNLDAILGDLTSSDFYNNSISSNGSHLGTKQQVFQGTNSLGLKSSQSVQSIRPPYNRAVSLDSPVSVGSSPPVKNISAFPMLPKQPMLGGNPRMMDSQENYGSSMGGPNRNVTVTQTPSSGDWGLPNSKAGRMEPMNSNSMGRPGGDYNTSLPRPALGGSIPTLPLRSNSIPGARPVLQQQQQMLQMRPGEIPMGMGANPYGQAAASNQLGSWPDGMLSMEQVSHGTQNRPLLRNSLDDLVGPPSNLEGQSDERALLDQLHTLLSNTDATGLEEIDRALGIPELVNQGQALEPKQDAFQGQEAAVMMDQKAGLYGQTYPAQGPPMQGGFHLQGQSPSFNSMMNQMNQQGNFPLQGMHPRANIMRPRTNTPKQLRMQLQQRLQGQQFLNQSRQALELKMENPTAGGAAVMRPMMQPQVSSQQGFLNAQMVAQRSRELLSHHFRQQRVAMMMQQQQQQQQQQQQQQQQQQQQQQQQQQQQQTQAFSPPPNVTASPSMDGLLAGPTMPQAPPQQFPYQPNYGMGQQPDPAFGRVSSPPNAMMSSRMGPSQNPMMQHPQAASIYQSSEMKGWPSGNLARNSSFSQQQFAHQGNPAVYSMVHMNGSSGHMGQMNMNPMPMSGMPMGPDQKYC", "assay": "SRC3 coactivator transcriptional activity inhibitors, confirmation, cell-based, luminescence, quadruplicate (AID 588792);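 further: 0% = DMSO treated cells and 100% = gossypol at 36 µM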", "settings": "HEK293 GAL4-SRC3 luciferase reporter, at 3.6 µM, stronger effect = higher value", "units": {"inhibition": "%"}}
{"smiles": "CCn1nc(C(=O)OCC(=O)c2ccc3c(c2)OCCO3)c2ccccc2c1=O", "inhibition": -13.9}
{"smiles": "CC(=O)c1c(C)[nH]c(C(=O)CSc2nc3ccccc3n2C)c1C", "inhibition": 2.74}
{"smiles": "O=C(Cn1cnc([N+](=O)[O-])n1)N/N=C/c1cc(Cl)ccc1O", "inhibition": 20.3}
{"smiles": "COc1cccc(CNCCO)c1OCc1ccccc1", "inhibition": -2.38}
{"smiles": "Cc1ccc(S(=O)(=O)NCCC(=O)N2CCN(c3ccccc3)CC2)cc1C", "inhibition": 6.68}
{"smiles": "COc1cc(NC(=O)c2cc3ccccc3cc2OC)ccc1NC(=O)c1cccs1", "inhibition": 4.37}
{"smiles": "NC(=S)N/N=C1\\CCOc2ccc(Cl)cc21", "inhibition": 34.6}
{"smiles": "COc1cccc(C(=O)/C=C/c2ccc(OCC#N)c(OC)c2)c1", "inhibition": 22.2}
{"smiles": "CCCCCCCN1C2=NCCCN2c2ccccc21", "inhibition": -5.13}
{"smiles": "CCOC(=O)c1ccc2nc(Nc3nc4ccc(F)cc4s3)sc2c1", "inhibition": 15.2}
{"smiles": "CCC(O)CC(C(=O)NNc1ccccc1)C(=O)NNc1ccccc1", "note": "(stereo not given)", "inhibition": -2.21}
{"smiles": "C=CC[C@@H](CC(=O)NCCO)C(=O)NC[C@H](OC(=O)[C@@H](CC=C)Cc1ccc(F)cc1)c1ccccc1", "inhibition": 16.2}
{"smiles": "Cc1cccc(Nc2nc(-c3c(C)nc4ccccn34)cs2)c1", "inhibition": 19.1}
{"smiles": "Cc1ccc(S(=O)(=O)NCc2ccc(C(=O)N3CCN(c4ccc([N+](=O)[O-])cc4)CC3)cc2)cc1", "inhibition": 17}
{"smiles": "COc1cccc(/C=N/Nc2nc3ccccc3n3cnnc23)c1O", "inhibition": 13.4}
{"smiles": "CCc1ccc(CN(C)C(=O)c2cc(COc3cccc4cnccc34)on2)cc1", "inhibition": 18.4}
{"smiles": "COc1ccc(C(=O)/C=C/c2cc(OC)c(O)c(OC)c2)c(F)c1", "inhibition": 26.6}
{"smiles": "CCOC(=O)c1c(-c2ccccc2)nnn1-c1nc(OCC)nc(N2CCCCC2)n1", "inhibition": -15.5}
{"smiles": "O=C(Oc1ccc(F)cc1C(=O)/C=C/c1cccs1)c1cccc([N+](=O)[O-])c1", "inhibition": -13.7}
{"smiles": "CCOC(=O)c1c(C)[nH]c(C)c1C(=O)COC(=O)/C=C/c1cccc(Cl)c1", "inhibition": -3.47}
{"smiles": "NC(=S)N/N=C\\c1c(OCc2ccccc2Cl)ccc2ccccc12", "inhibition": 18.1}
{"smiles": "COc1cc(C(F)(F)F)c(C(=O)N(C)Cc2cc(Cl)cc(Cl)c2)cn1", "inhibition": -10.3}
{"smiles": "CCCC(=O)NC(c1ccc2c(c1)OCO2)c1cc(Cl)c2cccnc2c1O", "note": "(stereo not given)", "inhibition": 40.7}
{"smiles": "Cn1ncc2c(O/N=C(\\N)c3ccc(C(F)(F)F)cc3)ncnc21", "inhibition": -12.9}
{"smiles": "Cc1ccc(S(=O)(=O)Nc2ccc3c(c2)OCCO3)cc1C", "inhibition": 24.1}
{"smiles": "COC(=O)c1ccccc1NC1=C/C(=N\\S(=O)(=O)c2cccs2)c2ccccc2C1=O", "inhibition": 2.2}
{"smiles": "CN[C@H]1CCc2cc(OC)c(OC)c(OC)c2-c2ccc(OC)c(=O)cc21", "inhibition": 40.5}
{"smiles": "Cc1ccc(O)c(C(=O)c2cnc3c(c2)COc2ccccc2-3)c1", "inhibition": -8.22}
{"smiles": "CCn1c(C)nc2cc(C(=O)N/N=C(\\C)c3ccc(OC)cc3O)ccc21", "inhibition": 24.6}
{"smiles": "COc1ccc2c(c1)CCc1cnc(N)nc1-2", "inhibition": 20}
{"smiles": "Clc1ccc(-c2noc(CSc3nnc(-c4ccncc4)n3-c3ccccc3)n2)cc1", "inhibition": 8.46}
{"smiles": "Cc1ccc(C(=O)N/N=C/c2ccc(-c3cccc(C(F)(F)F)c3)o2)cn1", "inhibition": 6.91}
{"smiles": "Cc1cccc(OCC(=O)NCC(=O)N/N=C/c2ccc(O)cc2O)c1", "inhibition": 15.4}
{"smiles": "CCN1C/C(=C/c2ccc(N3CCOCC3)cc2)C(=O)/C(=C/c2ccc(N3CCOCC3)cc2)C1", "inhibition": 40.8}
{"smiles": "CCn1cc(C(=O)NCc2ccccn2)c(=O)c2cc(F)c(N3CCN(C)CC3)cc21", "inhibition": -0.49}
{"smiles": "Cc1ccc(S(=O)(=O)N(C)c2ccc(OCC(=O)OCc3c(C)noc3C)cc2)cc1", "inhibition": -4.68}
{"smiles": "Cc1cc(C=C2C(=O)c3ccccc3C2=O)c(C)n1-c1cccc(C(=O)O)c1", "inhibition": 23.3}
{"smiles": "Cc1ccsc1C(=O)C1CCCN(Cc2cccn2-c2ccc(Cl)cn2)C1", "note": "(stereo not given)", "inhibition": -3.2}
{"smiles": "O=c1cc(CNc2cc(C(F)(F)F)cc(C(F)(F)F)c2)nc2sccn12", "inhibition": 4.27}
{"smiles": "Cc1ccc(-n2c(-c3ccccc3)c[n+]3c2CCC3)cc1", "inhibition": 14.4}
